For 95 molecules, inhibition results are on record in PubChem BioAssay AID463190 (Sanford-Burnham Center for Chemical Genomics, 2010).

Out of some 330,000 compounds screened, about 7,300 (2.2%) were called active. For the sample, actives were picked, then their nearest neighbours and some compounds at random. Unmarked numbers belong to inactive results.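 How the source made its calls: active means inhibition of at least 40%; inactive means the rest.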

This test can be described thus: growth inhibition of tim10-1 ts yeast – luminescence, uHTS, primary screen (AID 463190).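 Further: mutant grown at 25 °C; 0% = DMSO wells with yeast and 100% = wells holding no yeast.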 To be noted: S. cerevisiae tim10-1 ts strain growth, BacTiter-Glo, 24 h; at 20 µM; active compounds read high.
Turning to `COc1cccc(/C=C/C(=O)OCC(=O)N2CCN(c3ccccc3)CC2)c1`, the inhibition (in general, the relative decrease from the control value, in per cent) was 17.4%.

Take `Cc1cc(SCc2c(F)cccc2Cl)nc(=O)[nH]1`: the inhibition is 6.52%.

With `COc1ccc(N(C)C(=O)C2CCN(S(=O)(=O)c3cccc4nsnc34)CC2)cc1`, the inhibition is 6.33%.

Regarding `O=C(CC(O)(C(F)(F)F)C(F)(F)F)Nc1ccc(Cl)c(Cl)c1`, the inhibition is 85.2% (active).

For `CC(C)OCC(O)CN1CCN(C(c2ccccc2)c2ccccc2)CC1` (stereo not given), the inhibition was 6.5%.

`Cc1cccc(C(=O)N2CCc3c([nH]c4ccccc34)C2CC(C)C)n1` (stereo not given): the inhibition was 10.6%.

Consider `O=S(=O)(Nc1ccccn1)c1cccc(S(=O)(=O)c2ccc(Cl)cc2)c1`, for which the inhibition was 14.9%.

As for `CCCNC(=O)CCn1cc(-c2ccc(OC)cc2)nc1CCN`, the inhibition is -4.9%.

Consider `O=C(Nc1ccc(-n2cccn2)cc1)C1CCN(Cc2ccsc2)CC1`, for which the inhibition is -13.1%.

Regarding `O=C1OC(/C=C/c2ccccc2)=NC/1=C/c1ccco1`, the inhibition is 45.5% (active).

For the molecule `COc1ccccc1N1CCN(C(=O)c2cc(=O)c3cc(C)cc(C)c3o2)CC1`, the inhibition is 45.3% (active).

In the case of `C/C(=N\Nc1nc(Nc2ccccc2)nc(N2CCOCC2)n1)c1cccs1`, the inhibition is 41.3% (active).

Consider `Cc1cc(Nc2ccccc2)n(CCC#N)n1`, for which the inhibition was -11.5%.

In the case of `O=C(N/N=C/c1cccnc1)c1ccc(NC(=O)c2ccc(F)cc2)cc1`, the inhibition is -1.83%.

Turning to `O=C(NCc1ccco1)/C(=C/c1cccc([N+](=O)[O-])c1)NC(=O)c1ccco1`, the inhibition is 15.4%.

In the case of `C/C(N)=C(/C#N)C(=O)COC(=O)c1cc(-c2ccc(C)cc2)nc2ccccc12`, the inhibition was 11.4%.

`CSCCC1NC(=O)N(CC(=O)Nc2cccc(S(=O)(=O)N3CCCCCC3)c2)C1=O` (stereo not given): the inhibition was 10.1%.

On to `O=[N+]([O-])c1c(NCCO)cc(Sc2nc3ccccc3s2)c2nonc12`, for which the inhibition is 42.6% (active).

Turning to `Cc1ccc(C(=O)Nc2c(C#N)c(C)c(C)n2Cc2ccccc2)cc1`, the inhibition is 17.9%.

As for `CN(C)Cc1c(O)ccc2c(=O)c(-c3ccccc3Cl)coc12`, the inhibition is 1.49%.

For the molecule `CC(C)c1ccc(S(=O)(=O)NC2CCCC2)cc1`, the inhibition was 19%.

On to `CC(=O)c1ccc(NC(=O)c2ccc3c(Cl)c4c(nc3c2)CCCC4)cc1`, for which the inhibition is 13.3%.

`O=C(c1ccc2nc(N3CCOCC3)sc2c1)N1CCN(c2ccc(Cl)cc2)CC1`: the inhibition is 49.1% (active).

In the case of `Cc1cc(Nc2ccc(Br)cc2)nc2ccccc12`, the inhibition is 29.6%.

With `Cn1c(N)c(C(=O)COC(=O)/C=C/c2cccc(C(F)(F)F)c2)c(=O)n(C)c1=O`, the inhibition was 17.7%.

As to `COC(=O)c1ccccc1NS(=O)(=O)c1ccc2[nH]c(=O)[nH]c2c1`, the inhibition was 5.53%.

Regarding `CC(OC(=O)c1ccccc1OCc1ccc(Cl)cc1)C(N)=O` (stereo not given), the inhibition was -12.2%.

Consider `CCCCNCc1ccc(SC)cc1`, for which the inhibition was -1.78%.

Turning to `Cc1cc(-c2nnc(CCC(=O)NC(c3ccccc3)c3ccccc3)o2)no1`, the inhibition is -7.23%.

For `Cc1ccsc1-c1cc(C(=O)O)c2c(ccc3ccccc32)n1`, the inhibition is -20.7%.

In the case of `CCc1cccc(CC)c1NC(=S)NCc1ccc2[nH]c(C)cc2c1`, the inhibition was 48.6% (active).

Regarding `Cc1ccc(C)c(N2CCN(C(=O)CCc3nc(-c4cccc(C(F)(F)F)c4)no3)CC2)c1`, the inhibition was 17.8%.

Regarding `Cc1ccc(/C=N/NC(=O)c2cc3ccccc3cc2O)o1`, the inhibition was 15.5%.

Consider `CCOC(=O)c1csc(CCNC(=O)c2oc3c(Cl)cc(C)cc3c2C)n1`, for which the inhibition is 19.2%.

On to `O=C(Oc1cccc(C(=S)N2CCOCC2)c1)c1cccc(Cl)c1`, for which the inhibition was 39.2%.

Turning to `COc1ccc(-c2nnc(SCC(=O)NC3CCCCC3)o2)cc1OC`, the inhibition was 17%.

Take `CCOC(=O)C1(C(F)(F)F)N=C(N(C)C)OC(N(C)C)=N1`: the inhibition was 0.707%.

For the molecule `Clc1ccc(-c2csc(-c3ccncc3)n2)cc1`, the inhibition was 24.5%.

Turning to `Cc1ccc(C(C)C)cc1OCC(=O)Nc1ccccc1N1CCCC1`, the inhibition is -15.9%.

In the case of `O=C(Nc1c(Cl)cccc1Cl)C1CCC1`, the inhibition is 18.6%.

Regarding `O=C(Nc1cc(S(=O)(=O)N2CCOCC2)ccc1Cl)c1cc(=O)c2ccccc2o1`, the inhibition is 19.5%.

As to `O=C(O)CCCC(=O)N1N=C(c2ccco2)CC1c1ccco1` (stereo not given), the inhibition is -34.5%.

Consider `O=C(NNC(=S)NC(=O)c1cn(-c2ccccc2)nc1-c1ccccc1)c1ccncc1`, for which the inhibition is 13.6%.

Take `COc1ccc(-n2cc(-c3ccccc3)c3c(=S)nc[nH]c32)cc1`: the inhibition is 40.1% (active).

With `CSC(=S)N/N=C/c1c[nH]c2ccccc12`, the inhibition was 54.2% (active).

On to `Cc1ccc2nc(N3CCN(C(=O)c4ccco4)CC3)sc2c1`, for which the inhibition is 6.64%.

With `CC(=O)c1cccc(NC(=O)C2CCCN(S(=O)(=O)c3cccc4nonc34)C2)c1` (stereo not given), the inhibition is -2.16%.

Turning to `COc1ccccc1OCCC(=O)OCC(=O)NC(=O)NC(C)(C)C`, the inhibition was 17.9%.

In the case of `O=C(O)C1C2C=CC(O2)C1C(=O)NCCc1cccc(Cl)c1` (stereo not given), the inhibition was -10.4%.

`Cc1cccc(C)c1NC(=O)CN1C(=O)C(C)Oc2ccccc21` (stereo not given): the inhibition was 3.34%.

Take `Cc1onc(-c2ccccc2)c1C(=O)Nc1ccccc1C#N`: the inhibition is 25%.

As to `COc1ccc(C(=O)NC2(C(F)(F)F)NC(=O)N(CCCc3ccccc3)C2=O)c(OC)c1OC` (stereo not given), the inhibition is 22.9%.

As to `CCOC(=O)C1=C(CSc2nccn2C)NC(=O)NC1c1ccc(OC)cc1` (stereo not given), the inhibition is 15.6%.

`CCc1ccc(C(=O)NC(=S)Nc2ccccc2N2CCOCC2)cc1`: the inhibition is 40.2% (active).

As for `C[n+]1ccccc1C1CCCC/C1=N\Nc1ccc([N+](=O)[O-])cc1[N+](=O)[O-]` (stereo not given), the inhibition is 28%.

Regarding `O=C(CCNS(=O)(=O)c1ccc(Br)cc1)NCC1CCCO1` (stereo not given), the inhibition was 1.09%.

As for `C=CCn1c(SCc2c(C(=O)OC)sc(N)c2C(=O)OC)nnc1-c1ccc(Cl)cc1`, the inhibition is 15.3%.

With `CCCn1nc(C(=O)NNC(=O)CCOc2ccccc2OCC)c2ccccc2c1=O`, the inhibition is 17.6%.

In the case of `COc1ccc(OC)c2sc(NC(=O)C3COc4ccccc4O3)nc12` (stereo not given), the inhibition is 47.3% (active).

Consider `NS(=O)(=O)c1ccc(NC(=S)NC(=O)c2cccc(Br)c2)cc1`, for which the inhibition was 23.9%.

In the case of `CCCc1[nH]nc2c1C(c1ccc(Br)s1)C(C#N)=C(N)O2` (stereo not given), the inhibition is 83% (active).

In the case of `O=C1CC2(CC(c3ccc(Cl)cc3)=NO2)C(=O)N1c1ccccc1` (stereo not given), the inhibition is -3.93%.

Regarding `O=[N+]([O-])c1ccccc1S(=O)(=O)Nc1cccc2cccnc12`, the inhibition is 34.8%.

In the case of `COc1ccc(-n2c(SCC(=O)OC(C)C)nnc2-c2ccccn2)cc1`, the inhibition was 34.2%.

Regarding `COc1ccc(C(=O)N2CCC(C(=O)Nc3cccc(C)c3)CC2)cc1OC`, the inhibition was -7.58%.

As for `CCOCCCNC(=O)c1ccc(CS(=O)(=O)c2cccc(C(F)(F)F)c2)o1`, the inhibition was 6.36%.

Regarding `O=C(NCCc1ccc(F)cc1)c1ccc(S(=O)(=O)N2CCCCC2)cc1`, the inhibition is 41.8% (active).

For the molecule `CN1C(=O)c2ccc(C(=O)Nc3ccc(Br)cn3)cc2C1=O`, the inhibition was 6.17%.

For `CC1(C)CC(=O)C(C=NCCN2CCN(C(=S)Nc3cccc(Cl)c3)CC2)=C(O)C1`, the inhibition is 6.34%.

As to `CC(C)c1nccn1S(=O)(=O)c1cc([N+](=O)[O-])ccc1Cl`, the inhibition was 43.6% (active).

With `O=C(CSc1nnc(Cn2cnc3ccccc32)o1)c1ccccc1`, the inhibition is 24.1%.

`O=C(CN1CCCCCC1)NCCN1C(=O)S/C(=C\c2ccccc2Cl)C1=O`: the inhibition was 12.4%.

`CCCc1cc(-c2nc(-c3ccc(C)cc3)cs2)ccn1`: the inhibition is 42.5% (active).

On to `CCOC(=O)c1c(N)nn(C(=O)c2ccccc2)c1-c1ccccc1`, for which the inhibition was 41.5% (active).

`Cc1cccc(NC(=O)c2ccc3ccccc3n2)n1`: the inhibition was 27.1%.

For the molecule `Cc1cc(NCc2ccco2)n2c(nc3ccccc32)c1C#N`, the inhibition was 7.48%.

As for `COc1ccc2[nH]c(C(=O)N/N=C/c3cc(OC)c(OC)c(OC)c3)cc2c1`, the inhibition was 20.1%.

Turning to `CC(C)(CCl)C(=O)Nc1ccc(Sc2ccc(F)cc2)cc1`, the inhibition is 53.5% (active).

For `O=C1C2(c3ccccc3)CN(CCCO)CC1(c1ccccc1)CN(CCCO)C2`, the inhibition is 13.9%.

As for `Cc1cccn2c(=O)c3cc(C(=O)NC4CCCCC4)sc3nc12`, the inhibition was 19.7%.

Take `COc1cccc(CN(C)CC2CCCN(CCc3ccc(Cl)cc3)C2)c1OC` (stereo not given): the inhibition is -21.5%.

For the molecule `CN(c1ccccc1)S(=O)(=O)c1ccc(NC(=O)COc2ccccc2)cc1`, the inhibition was 40.2% (active).

Regarding `ONC(=Nc1ccc(Cl)cc1)c1ccccc1Cl`, the inhibition was 42.6% (active).

As for `COc1ccc(C(=O)COC(=O)COc2ccc(C)c(C)c2)cc1`, the inhibition is 10.1%.

Consider `O=S(=O)(Nc1cc(Cl)ccc1N1CCOCC1)c1ccccc1Cl`, for which the inhibition was 12%.

Regarding `CC(C)(C)c1ccc(C(=O)NCc2ccco2)cc1`, the inhibition is 15.4%.

In the case of `COc1ccc(-c2nc3cnccn3c2NC(C)(C)CC(C)(C)C)cc1O`, the inhibition is 32.9%.

`CC1CCCCC1NC(=O)NC(=O)COC(=O)C1=NN(c2ccccc2)C(=O)CC1` (stereo not given): the inhibition is -2.21%.

Take `COc1cccc(CNCc2ccc3c(c2)OCO3)c1`: the inhibition is -13%.

On to `COc1ccccc1CCNC(=O)c1c(C)nn(CC(C)C)c1Cl`, for which the inhibition was 16.6%.

In the case of `COC(=O)c1ccc(S(=O)(=O)N2CCc3ccccc3C2)cc1`, the inhibition was -7.78%.

Regarding `CC(C)(C)n1c(=O)[nH]c2c(c1=O)CCC2`, the inhibition is -3.65%.

As to `CCOC(=O)N1CCC(N(CCOC)C(=O)Nc2ccc(C)c(C)c2)CC1`, the inhibition was 26.7%.

With `CC(=O)c1cc2c(cc1NC(=O)Cn1nc(-c3ccc(F)cc3)ccc1=O)OCO2`, the inhibition is 16.5%.

With `Cc1cc(C)cc(NC(=O)c2cccc(NC(=O)C3C4CC5OC(=O)C3C5C4)c2)c1` (stereo not given), the inhibition is 4.38%.
